This is a sample that favours compounds with a hit; in the whole collection about 7.5% have one here.
Luc counter: Counterscreen for Luciferase (Kinase-Glo TM) Inhibition | Kinase-Glo luciferase, ATP luminescence, 8 min | Potency, µM (series often up to 38.3 µM), hits mostly inhibitors | 0.28% of 200,000 active | AID 1379, 2008; further: nearly all actives have a fitted effect of over 60% in size
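Luminescence was the read-out, taken after 8-minute incubation at ambient temperature. Luciferase turned over luciferin with 10 uM ATP in imidazole pH 7.2 buffer containing KCl, MgCl2, Tween 20 and BSA.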
FLuc counter: qHTS profiling assay for firefly luciferase inhibitor/activator using purifed enzyme and Km concentrations of substrates (counterscreen for miR-21 project); Luciferin 4-monooxygenase (Photinus pyralis), P08659; purified FLuc, Km substrates, luminescence inhibition; Potency, µM (highest dose often 57.5 µM), hits mostly inhibitors; 6.9% of 360,000 active; AID 588342, 2011; further: nearly all actives have a fitted effect of over 55% in size
Target sequence (P08659 whole entry, looked up): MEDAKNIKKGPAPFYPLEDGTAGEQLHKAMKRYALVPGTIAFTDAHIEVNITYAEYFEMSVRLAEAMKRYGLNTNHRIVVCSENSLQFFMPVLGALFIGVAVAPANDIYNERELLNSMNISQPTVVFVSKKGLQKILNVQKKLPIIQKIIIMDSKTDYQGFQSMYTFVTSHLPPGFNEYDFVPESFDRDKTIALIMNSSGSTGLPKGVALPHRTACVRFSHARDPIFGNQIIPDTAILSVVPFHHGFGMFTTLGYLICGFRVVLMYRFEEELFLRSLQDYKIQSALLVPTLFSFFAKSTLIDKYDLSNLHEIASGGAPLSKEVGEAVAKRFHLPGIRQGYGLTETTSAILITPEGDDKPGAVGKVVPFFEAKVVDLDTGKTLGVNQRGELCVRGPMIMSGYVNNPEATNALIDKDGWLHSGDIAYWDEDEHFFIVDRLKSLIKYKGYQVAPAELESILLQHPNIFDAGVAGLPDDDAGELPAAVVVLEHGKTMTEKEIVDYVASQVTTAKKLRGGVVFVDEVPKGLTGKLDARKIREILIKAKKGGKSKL
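Purified P. pyralis luciferase, 10 nM final, with Km-level 10 uM D-luciferin and 10 uM ATP in 50 mM Tris acetate pH 7.5, 10 mM Mg acetate, 0.01% Tween-20, 0.05% BSA; 6-point qHTS titration about 60 µM downward; luminescence read.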
ELG1 genotox: qHTS screen for small molecules that induce genotoxicity in human embryonic kidney (HEK293T) cells expressing luciferase-tagged ELG1. HEK293T ELG1-luciferase reporter, luminescence, 16 h. Potency, µM (top dose mostly 46 µM), most hits filed as activators. 1.3% of 330,000 active. AID 504466, 2011; further: nearly all actives have a fitted effect of over 60% in size
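Genotoxic stress is detected as increased luminescence from luciferase-tagged ELG1 in HEK293T cells, measured with ONE-Glo after a 16 hr treatment at 37 °C.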
NPC1 promoter act: qHTS Assay for NPC1 Promoter Activators; Huh7 NPC1 promoter luciferase reporter, 24 h; Potency, µM (highest dose often 9.22 µM), hits mostly activators; 2.4% of 320,000 active; further: nearly all actives have a fitted effect of over 60% in size
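Stably transfected Huh7 (NPC1 promoter→luciferase), 1500 cells/well in Opti-MEM + 10% FBS, 2 h settle, then compound 24 h at 37 °C. Luminescence after 10 min with Amplite reagent.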
SMN2 splice enh: qHTS Assay for Enhancers of SMN2 Splice Variant Expression | HEK293 SMN2-luciferase splicing reporter, luminescence, 30-36 h | Potency, µM (titrated, usually from 46.1 µM), usual class: activators | 2.8% of 210,000 active | AID 1458, 2008; further: nearly all actives have a fitted effect of over 55% in size
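HEK293 cells carry an SMN2 […]–luciferase reporter in which exon 7 inclusion puts luciferase in frame. Cells were plated 10-12 h before compound addition, then incubated 30-36 h at 37C. ONE-Glo luminescence was read; sodium butyrate at 4.5 mM final served as control.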
Rab9 prom act: qHTS Assay for Rab9 Promoter Activators. Potency, µM (titrated, usually from 9.22 µM), actives largely listed as activators. 2.8% of 320,000 active. Huh7 Rab9 promoter-luciferase reporter, luminescence, 24 h; further: nearly all actives have a fitted effect of over 60% in size
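Promoter activation is measured as luciferase luminescence in Huh7 cells stably transfected with a Rab9 promoter–luciferase construct, following 24 h compound exposure at 37 °C and 10 min reagent incubation at ambient temperature.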
Numbers stand for hits; – = inactive; ? = inconclusive; · = not tested or not shown; ! = not confirmed by another sample; [ ] = dose if it differs, or a comment. The call rests on the fitted dose curve; in most records, active means well fitted curve in the direction sought with a large enough effect; inconclusive means small, poorly fitted or top-dose-only effect, or another doubt; inactive means no such curve, though single readings can be large; an effect the other way counts as inactive or inconclusive.

SMILES | Luc counter | FLuc counter | ELG1 genotox | NPC1 promoter act | SMN2 splice enh | Rab9 prom act
CC(C)NC(=O)c1ccc2c3n(nc2c1)-c1ccc(Cl)cc1CO3 | · | 1.9µM | ? | 1.26µM | · | 1.41µM
COc1ccc(/C=C/C2=NC(=C\N(C)C)/C(=O)O2)cc1 | – | 21µM | ? | ? | – | ?
COc1ccc(C(=O)Nc2ccc3[nH]ncc3c2)cc1 | · | 1.9µM | 8.2µM | 0.89µM | · | 2.8µM
C/C(CC(=O)Nc1ccccn1)=N\NC(=O)c1ccccc1 | – | – | – | – | ? | –
CC(=O)Nc1ccc(NC(=O)CC2(CC(=O)N3CCOCC3)CCCC2)cc1 | · | – | – | – | · | –
COc1ccc(OC)c(N=C(C)C2=C(O)COC2=O)c1 | – | – | – | – | 11.2µM | –
CCCS(=O)(=O)Nc1cc(-c2cn3ccc(C)cc3n2)ccc1C | · | 9.53µM | · | · | – | ·
O=C(/C(=C/O)N=Nc1ccccc1Cl)c1ccccc1 | – | 21µM | – | – | – | –
COC(=O)C(CCSC)NC(=O)Cn1ncc2c([nH]c3ccccc32)c1=O (stereo unspecified) | · | – | · | · | · | ·
COc1cc(OC)c(-c2nc3ccccc3s2)cc1OC | – | 12µM | – | – | · | –
O=C(c1ccc([N+](=O)[O-])s1)N1CCN(c2ccc(C(F)(F)F)cn2)CC1 | · | – | – | – | · | –
Cc1cccc(NC(=O)Nc2ccc(S(N)(=O)=O)cc2)c1 | · | ? | – | – | · | –
Cc1nn(CCCC(=O)NCc2ccccc2)c(=O)c2cc3sccc3n12 | · | – | · | · | – | ·
CCCN(Cc1nnc(-c2ccccc2Cl)o1)C(=O)c1cc2ccccc2o1 | · | ? | – | – | · | –
Cc1ccc(N2CCN(S(=O)(=O)c3cccc4ccccc34)CC2)cc1Cl | · | – | · | · | – | ·
Nc1cccc(C#Cc2ccc3c(=O)c4ccccc4oc3c2)c1 | · | ? | ? | – | · | 0.56µM
CCOC(=O)c1ccc2c(c1)N(Cc1cccc([N+](=O)[O-])c1)C(=O)c1ccccc1S2 | · | – | · | · | · | ·
COc1ccc(-n2c(C)cc(/C=C3\SC(=O)NC3=O)c2C)cc1 | · | 12µM | ? | ? | · | ?
CCN(C1CCCCC1)S(=O)(=O)CCNC(=O)c1ccc2c(c1)OCO2 | · | – | – | – | · | –
Cc1ccc(S(=O)(=O)Nc2cccc(-c3ccc4nnc(C)n4n3)c2)s1 | – | – | 21µM | – | 13µM | –
Cc1cc(C(=O)CSc2nnnn2-c2ccccc2)c(C)n1CC1CCCO1 (stereo unspecified) | – | 2.7µM | ? | 2.5µM | 13µM | 1.6µM
Nc1c(Br)cc2oc(-c3ccccc3)nc2c1Br | – | 2.1µM | ? | – | 13µM | ?
Cc1noc(C)c1COC(=O)/C=C/c1ccccc1Cl | – | ? | – | – | – | –
Fc1ccccc1SCc1nnc(-c2ccccc2Br)o1 | – | 0.953µM | 2.91µM | 0.708µM | 2.82µM | 0.355µM
O=C(NCCCN1CCCC1=O)C1CCN(S(=O)(=O)c2c(Cl)cccc2Cl)CC1 | · | – | – | – | · | –
SMILES | Luc counter | FLuc counter | ELG1 genotox | NPC1 promoter act | SMN2 splice enh | Rab9 prom act
CCc1ccc2oc(C(=O)NCC(c3ccc(Cl)cc3)N3CCOCC3)c(C)c2c1 (stereo unspecified) | · | – | · | · | · | ·
COc1ccc2oc(=Nc3ccccc3)c(-c3nc4ccccc4[nH]3)cc2c1 | – | 6µM | 7.3µM | ? | 13µM | ?
COc1ccc(Cl)cc1-c1ccc(C(=O)O)s1 | – | · | · | · | · | ·
CN(C)c1cccc(-c2nnc(SCCCC#N)o2)c1 | – | 6.75µM | ? | 3.16µM | 11.2µM | 2.24µM
O=C(O)c1ccc(/C=C2\SC(=S)N(NC(=O)c3ccccc3)C2=O)cc1 | · | ? | – | – | · | –[1.84 µM]
CC1CCc2ccccc2N1CC(=O)Nc1cccc(S(=O)(=O)N2CCCC2)c1 (stereo unspecified) | · | – | – | – | · | –
Cc1cc(C)nc(Nc2ccc(N3CCOCC3)cc2)n1 | – | ? | – | – | – | –
COc1ccc(OCC(=O)N2CCN(C(=O)c3ccc(OC)cc3)CC2)cc1 | · | – | · | · | – | ·
C/C(=N\NC(=O)c1cccc(N/N=C(\C)c2ccncc2)c1)c1ccncc1 | – | ? | – | – | – | –
Cc1nc2cc(-c3ccc(Cl)cc3)nn2c(C)c1CCC(=O)N1CCN(c2ccccc2)CC1 | · | – | · | · | – | ·
Cc1nc(NS(=O)(=O)c2ccccc2)sc1C(=O)NNS(=O)(=O)c1ccccc1 | · | – | – | – | · | –
Cc1ccc(C(=O)CSc2nnc3ccccn23)c(C)c1 | – | 2.69µM | 4.61µM | 2µM | 10µM | 0.794µM
Cc1ccccc1C(=O)Nc1ccc(N2CCCC2)cc1 | ? | 9.5µM | – | ? | · | ?
COc1ccc(-c2ccc(OC)c([C@H]3[C@H]4C=CC[C@@H](C)[C@@H]4C(=O)N3Cc3ccccc3)c2)cc1C | · | – | – | – | · | –
COCCCNC(=O)CSc1nc2c(sc3ccccc32)c(=O)n1CCc1ccc(OC)c(OC)c1 | · | – | · | · | · | ·
Nc1ccc(O)c2c(=O)cc(-c3ccccc3Cl)oc12 | – | 2.7µM | ? | 2.8µM | 11µM | 2.8µM
Cc1cccc(OCCN2C(=O)C(=O)c3cccc(C)c32)c1 | – | – | – | – | – | –
COc1ccc(C(=O)/C=C/Sc2nc3ccccc3o2)cc1 | · | 2.4µM | – | – | · | –
O=C(CCC(=O)Nc1ccc(F)cc1)N/N=C/c1ccncc1 | – | – | – | – | – | –
CC1CCc2nc3sc4c(c3c(N)c2C1)CCCC4 (stereo unspecified) | – | 3.8µM | – | ? | ? | –
O=C(OCc1c(-c2ccccc2)ncc2ccccc12)N1CCOCC1 | · | 2.69µM | – | – | · | –
COc1ccc(-c2csc(C)n2)cc1OC | – | ? | – | – | – | –
O=C(Nc1ccccc1C(=O)Nc1nncs1)c1ccccc1 | · | 21µM | – | – | · | –
CCOc1ccccc1Nc1nc2ccccc2c2nncn12 | · | – | · | · | – | ·
Cc1ccc(NC(=O)c2noc3c2CCc2ccccc2-3)cc1 | – | 7.6µM | 21µM | 4µM | ? | 2.8µM
SMILES | Luc counter | FLuc counter | ELG1 genotox | NPC1 promoter act | SMN2 splice enh | Rab9 prom act
COc1cc(OC)c(C(=O)OCC(=O)c2cc(C)n(CC3CCCO3)c2C)cc1OC (stereo unspecified) | – | 21µM | – | – | – | –
CCOc1ccccc1NS(=O)(=O)c1ccc2oc(=O)c3ncn(C)c3c2c1 | · | – | · | · | · | ·
CCOc1ccc(NS(=O)(=O)c2ccc3[nH]cc(C(=O)NCCOC)c(=O)c3c2)cc1 | – | 11µM! | ? | 2.5µM | 13µM! | 2µM
O=C(Cc1ccc(Br)cc1)Nc1ncc([N+](=O)[O-])s1 | · | ? | – | ? | · | ?
Cc1cccc(-c2nnc(SCc3ccccc3)o2)c1 | – | 11µM | ? | ? | ? | ?
O=C(NCc1ccccc1F)C1CCCN1S(=O)(=O)c1ccc(F)cc1 (stereo unspecified) | · | – | – | – | · | –
